For nine compounds, growth results are on record in PubChem BioAssay (NCI).

Some test systems named below: SK-MEL-2 melanoma; EKVX NSCLC; SN12C renal; UO-31 renal; TK-10 renal; ACHN renal; A498 renal; SR leukemia; OVCAR-8 ovarian; OVCAR-5 ovarian; OVCAR-4 ovarian; SK-OV-3 ovarian; IGROV1 ovarian; OVCAR-3 ovarian; HS 578T breast; NCI/ADR-RES ovarian; CCRF-CEM leukemia; MOLT-4 leukemia; RPMI-8226 leukemia; CAKI-1 renal.
Common to all, as to assay: NCI-60 one-dose screen, 48 h (100 = growth as untreated, 0 = no growth, -100 = all killed)
What all share (conditions): 10 µM unless noted

The panel holds about 83,000 compounds, 20% with a hit somewhere; the sample as a whole holds those more often.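 In brief: 96-well plates, 48 h treatment, single concentration, percent growth endpoint.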 A number with no mark means an inactive call. The source made the active and inactive calls. How the source made its calls: active means growth percent below 10; inactive means the rest.

`CC(C)(C)N1CCC1CN` (configuration not stated): the growth was 72.1% with SK-MEL-2 melanoma; 90.1% in the assay with EKVX NSCLC; 111% in the assay on SN12C renal; 91.1% in the assay with UO-31 renal; 106% in the assay with TK-10 renal; 114% in the assay on ACHN renal. Further, the growth in the assay on A498 renal is 88.5%; in the assay with SR leukemia, 101%; in the assay with OVCAR-8 ovarian, 97.5%; in the assay with OVCAR-5 ovarian, 107%; with OVCAR-4 ovarian it was 103%; with SK-OV-3 ovarian, 104%. For the same compound, the growth was 112% with IGROV1 ovarian, 103% in the assay on OVCAR-3 ovarian, 117% in the assay with HS 578T breast and 113% in the assay on NCI/ADR-RES ovarian.

In the case of `N#Cc1nnn(-c2ccc(S(N)(=O)=O)cc2)c1NC(=O)CCl`, the growth in the assay on SK-MEL-2 melanoma is 106%; with EKVX NSCLC, 91.4%; in the assay with SN12C renal, 88.3%; with UO-31 renal, 86.5%; in the assay with TK-10 renal, 96.4%; in the assay with ACHN renal it was 108%. Also, the growth with A498 renal is 91.5%; in the assay on CCRF-CEM leukemia, 88.8%; in the assay on MOLT-4 leukemia it was 92.4%; with SR leukemia it was 96.1%; in the assay with RPMI-8226 leukemia, 91.4%; with OVCAR-8 ovarian, 101%. The growth with OVCAR-4 ovarian is 103%; with SK-OV-3 ovarian it was 96.6%; in the assay with IGROV1 ovarian, 104%; with OVCAR-3 ovarian, 106%; in the assay with HS 578T breast, 0.129% (active); in the assay on NCI/ADR-RES ovarian it was 102%.

As to `O=C1c2cccc3cccc(c23)C(=O)N1CCCCN1CCN(CCCCOc2ccc(-c3nc4ccc(N5CCOCC5)cc4[nH]3)cc2)CC1`, the growth with SK-MEL-2 melanoma was 90.4%; in the assay on EKVX NSCLC it was 91.7%; with SN12C renal, 94.7%; in the assay with UO-31 renal, 32.8%; with TK-10 renal, 114%; in the assay on ACHN renal, 104%. In addition, the growth in the assay on A498 renal is 111%; with CCRF-CEM leukemia it was 30.8%; in the assay on MOLT-4 leukemia it was 52.3%; with SR leukemia, -65% (active); in the assay on RPMI-8226 leukemia, 32.4%; with OVCAR-8 ovarian it was 22%. Also, the growth in the assay with OVCAR-5 ovarian was 109%; in the assay on SK-OV-3 ovarian, 95.9%; in the assay with IGROV1 ovarian it was 68.9%; with OVCAR-3 ovarian it was 100%; in the assay with HS 578T breast it was 86.6%; in the assay on NCI/ADR-RES ovarian it was 76.6%.

Consider `CN1CCN=C1c1ccc(NC(=O)c2ccc(C(=O)Nc3ccc(C4=NCCN4C)cc3)cc2)cc1`, for which the growth with SK-MEL-2 melanoma is 121%; in the assay with EKVX NSCLC, 89.1%; in the assay with SN12C renal, 98.1%; with UO-31 renal it was 82.3%; in the assay on TK-10 renal, 90.4%; with ACHN renal, 99.3%. Moreover, the growth is 117% in the assay on A498 renal; 110% in the assay with CCRF-CEM leukemia; 100% in the assay with MOLT-4 leukemia; 89.4% with SR leukemia; 85.7% in the assay with OVCAR-8 ovarian; 87.5% in the assay on OVCAR-5 ovarian. Further, the growth in the assay on OVCAR-4 ovarian is 98.3%; with IGROV1 ovarian, 90.1%; in the assay with OVCAR-3 ovarian, 109%; in the assay with HS 578T breast it was 80.3%; with NCI/ADR-RES ovarian it was 100%.

As to `CN1CCN(c2nc(NCCCCNc3ccnc4cc(Cl)ccc34)c3ccccc3n2)CC1`, the growth with SK-MEL-2 melanoma was 87.3%; in the assay on EKVX NSCLC, 80.7%; in the assay on SN12C renal it was 79.8%; in the assay with UO-31 renal, 46.1%; with TK-10 renal, 73%; in the assay on ACHN renal, 74.3%. For the same compound, the growth in the assay on A498 renal is 71.1%; in the assay with CCRF-CEM leukemia, 35.3%; with MOLT-4 leukemia, 43.9%; in the assay with SR leukemia, -26.6% (active); in the assay on RPMI-8226 leukemia, -8.38% (active); with OVCAR-8 ovarian, 38.3%. Besides, the growth in the assay with OVCAR-4 ovarian is 68.5%; in the assay with IGROV1 ovarian, 78.2%; in the assay on OVCAR-3 ovarian, 76.6%; in the assay on HS 578T breast, 81.1%; with NCI/ADR-RES ovarian, 95.3%.

For the compound `CN1CCN(c2ccc3nc(-c4ccc(OCCCCN5CCN(CCCCN6C(=O)c7cccc8cccc(c78)C6=O)CC5)cc4)[nH]c3c2)CC1`, the growth was 79.2% in the assay with SK-MEL-2 melanoma; 78.9% in the assay with EKVX NSCLC; 73.8% in the assay on SN12C renal; 16.7% in the assay on UO-31 renal; 88.4% in the assay with TK-10 renal; 89% in the assay with ACHN renal. Besides, the growth in the assay with A498 renal is 119%; with CCRF-CEM leukemia it was 26.2%; with SR leukemia, -68.4% (active); in the assay on RPMI-8226 leukemia, 26.3%; in the assay on OVCAR-8 ovarian, 22.6%; in the assay with OVCAR-5 ovarian, 116%. Moreover, the growth was 80.5% with OVCAR-4 ovarian; 58.5% in the assay on IGROV1 ovarian; 76.1% in the assay with OVCAR-3 ovarian; 35.2% with HS 578T breast; 69.6% with NCI/ADR-RES ovarian.

As to `O=C1C=C(OCC=C(Cl)Cl)C(=O)c2ccccc21`, the growth is 69.8% in the assay with SK-MEL-2 melanoma; 93.3% in the assay on EKVX NSCLC; 84.5% in the assay on SN12C renal; 59% with UO-31 renal; 64% in the assay with ACHN renal; 93.4% with CAKI-1 renal. The growth with A498 renal is 97.7%; in the assay on CCRF-CEM leukemia it was 28.7%; with MOLT-4 leukemia it was 71%; in the assay with SR leukemia it was 51.6%; with RPMI-8226 leukemia it was 45.6%; in the assay on OVCAR-8 ovarian it was 71.5%. In addition, the growth with OVCAR-5 ovarian is 116%; with OVCAR-4 ovarian, 15.9%; in the assay on SK-OV-3 ovarian, 102%; in the assay on IGROV1 ovarian, 75.6%; in the assay on OVCAR-3 ovarian it was 32.2%; with HS 578T breast, 55.5%. Moreover, the growth in the assay with NCI/ADR-RES ovarian is 33.8%.

In the case of `Cc1ccc(C(SCC(N)C(=O)O)(c2ccccc2)c2ccc(C)cc2)cc1` (configuration not stated), the growth was -24.4% (active) with SK-MEL-2 melanoma; 43.1% in the assay on EKVX NSCLC; 29.9% in the assay on SN12C renal; 38.6% in the assay with UO-31 renal; 60.7% with TK-10 renal; 56.3% in the assay with ACHN renal. Besides, the growth was 29% with A498 renal; 6.28% (active) in the assay on CCRF-CEM leukemia; 13.8% in the assay with MOLT-4 leukemia; -29.8% (active) in the assay on SR leukemia; -32.5% (active) with OVCAR-8 ovarian; 6.69% (active) in the assay with OVCAR-5 ovarian. In addition, the growth with OVCAR-4 ovarian is 61.5%; in the assay on SK-OV-3 ovarian, 28.6%; with IGROV1 ovarian it was -32% (active); with OVCAR-3 ovarian, -48% (active); in the assay on HS 578T breast it was -45.6% (active); with NCI/ADR-RES ovarian, 7.01% (active).

As to `CC[C@@H]1O[C@H](O[C@@H](c2cnc[nH]2)[C@H](NC(=O)c2nc([C@H](CC(N)=O)NC[C@@H](N)C(N)=O)nc(N)c2C)C(=O)N[C@H](C)[C@H](O)[C@H](C)C(=O)N[C@@H](C(=O)NCCc2nc(-c3nc(C(=O)NCCCCN=C(N)N)cs3)cs2)[C@@H](C)O)[C@H](O[C@@H]2O[C@H](CO)[C@H](O)[C@H](OC(N)=O)[C@@H]2O)[C@H](C)[C@@H]1C`, the growth was 101% with SK-MEL-2 melanoma; 91.8% in the assay on EKVX NSCLC; 21.9% in the assay with SN12C renal; 23.2% with UO-31 renal; 71.9% with TK-10 renal; 78.2% in the assay on A498 renal. In addition, the growth in the assay on CCRF-CEM leukemia is 80.5%; in the assay with MOLT-4 leukemia, 46.8%; in the assay on RPMI-8226 leukemia it was 73%; in the assay with OVCAR-8 ovarian, 47.2%; with OVCAR-5 ovarian it was 59.5%; in the assay with OVCAR-4 ovarian, 85.6%. The growth with SK-OV-3 ovarian was 41.8%; with IGROV1 ovarian, 45.5%; in the assay with OVCAR-3 ovarian it was 60.8%; in the assay with HS 578T breast, 38.8%; in the assay with NCI/ADR-RES ovarian, 20.1%.
